This is one part of the list. Values without a mark were called inactive. Calls of active or inactive are those of the source.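 How the source made its calls, unless noted: active means activation above a set limit carried over from the earlier primary STAT1 screen (cut at about 140% in these data); inactive means the rest.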

Assay [1] is described as follows: STAT1 signaling activators, confirmation, cell-based, HTS, luciferase reporter (AID 1262).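 Further: simple ratio to median IFN-gamma plus DMSO wells so 0% means no light.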 The conditions noted are these: NIH 3T3 STAT1-luciferase reporter, IFN-gamma potentiation, luminescence; at 5.7 µM; active compounds read high; 100% = IFN-gamma EC80 alone, no compound.
Assay [2] in a line: NF-kB reporter activators, TNF-alpha stimulated, counter-screen for STAT1 activator project, cell-based, HEK293T, luciferase luminescence (AID 1306;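 active means activation above the mean of solvent-only control wells plus 3 SD, set per campaign, cut at about 130% in these data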;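 further: TNF-alpha given at a submaximal dose yielding about 80% of full reporter signal; values are well signal over median control so 100% means no change and 0% no light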). The conditions noted are these: at 5.7 µM, active compounds read high, 100% = TNF-alpha with vehicle only.
For assay [3], the target named is Signal transducer and activator of transcription 3 (Homo sapiens) (UniProt P40763). As to the kind of experiment: STAT3 reporter activation by STAT1 hits, confirmation, counter-screen for STAT1 activator project, U3A cells, luciferase, luminescence (AID 1316;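 active means activation above the solvent-only control well mean plus 3 SD, set per plate batch, cut at about 110% in these data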;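 further: 0% = no luminescence and 100% = median IL-6 plus DMSO wells; higher means more STAT3 reporter activation so hits are non-selective activators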). As to conditions: IL-6, luminescence, at 5.7 µM, active compounds read high, 100 = IL-6 alone, no compound effect, cells lack STAT1. For orientation: The purpose of a counterscreen is to sort out artefacts and off-target activity.

The target in assay [4] is Oxysterols receptor LXR-beta (Homo sapiens) (UniProt P55055). The assay is described as follows: LXR agonists, Gal4 luciferase reporter, confirmation, counter-screen for hcDAF-12 agonist project, cell-based, luminescence, HEK293, H. contortus campaign (AID 743027;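 active means mean percent activation of the reporter above a cutoff set as the average over tested compounds plus their standard deviation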). As to conditions: HEK293 Gal4-LXR tk-luc reporter, 24 h, at 6.8 µM, active compounds read high, normalized: DMSO 0%, positive control 100%. On the technique in general: A reporter such as luciferase makes a cellular process visible.
Oxysterols receptor LXR-beta (Homo sapiens), sequence (P55055 whole entry, looked up, the tested form may be a part): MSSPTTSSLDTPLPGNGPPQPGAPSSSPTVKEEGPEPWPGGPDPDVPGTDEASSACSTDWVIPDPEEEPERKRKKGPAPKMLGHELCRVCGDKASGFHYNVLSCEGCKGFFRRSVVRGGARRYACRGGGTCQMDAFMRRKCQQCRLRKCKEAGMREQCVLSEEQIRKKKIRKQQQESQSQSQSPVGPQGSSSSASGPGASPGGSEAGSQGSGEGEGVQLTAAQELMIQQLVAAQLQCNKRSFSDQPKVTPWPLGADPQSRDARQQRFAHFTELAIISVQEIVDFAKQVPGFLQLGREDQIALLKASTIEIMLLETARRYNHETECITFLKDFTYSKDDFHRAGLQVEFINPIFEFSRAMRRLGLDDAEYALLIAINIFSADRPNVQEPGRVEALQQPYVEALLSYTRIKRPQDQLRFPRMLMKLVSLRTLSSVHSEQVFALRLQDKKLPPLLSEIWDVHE

Assay [5] concerns Nuclear hormone receptor DAF-12 (Haemonchus contortus). The assay is described as follows: H. contortus DAF-12 receptor agonists, confirmation, cell-based, luminescence, HEK293, lit1-tk-luc, triplicate (AID 743032;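 active means mean activation across triplicate tests above the threshold derived from the earlier primary screen, cut at about 5.5% in these data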;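 further: 0% = DMSO only wells and 100% = 3 µM Δ7-dafachronic acid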). As to conditions: HEK293 hcDAF-12 lit1-tk-luc reporter, at 6.8 µM, active compounds read high, % of Δ7-dafachronic acid response.
Assay [6] relates to DAF-12 nuclear receptor (Heterodera glycines), GAL4-LBD fusion. The assay is described as follows: H. glycines DAF-12 receptor agonists, confirmation, cell-based, luminescence, HEK293, GAL4-LBD fusion (AID 743050;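 active means mean activation over triplicate wells above the hit cutoff derived from the earlier primary screen, cut at about 11% in these data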;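 further: 0% = DMSO low control and 100% = 2 mM sodium butyrate high control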). The conditions noted are these: HEK293 GAL4-hgDAF12 luciferase reporter, agonist mode; at 6.8 µM; active compounds read high; percent of butyrate response.
Assay [7] has as its target Oxysterols receptor LXR-beta (Homo sapiens) (UniProt P55055). As to the kind of experiment: LXR agonists, Gal4 luciferase reporter, confirmation, counter-screen for hgDAF-12 agonist project, cell-based, luminescence, HEK293, H. glycines campaign (AID 743051;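 active means mean activation of the triplicate above a set limit carried over from the primary screen, none filed active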). As to conditions: 24 h, at 6.8 µM, active compounds read high.

Consider `CC(=O)Nc1cccc(-c2csc(Nc3cccc(C)n3)n2)c1`, for which the values for the activation (% of control) in assay [1], in assay [2] and in assay [3] were 241% (active), 144% (active) and 106%, respectively. Besides, the activation in assay [4] was 1.08%; in assay [5] it was 3.26%; in assay [6], 19% (active); in assay [7] it was 1.17%.
For the molecule `COc1ccc2nc(NC(=O)c3ccc(Br)s3)sc2c1`, the values for the activation (% of control) in assay [1], in assay [2] and in assay [3] were 185% (active), 134% (active) and 99.8%, respectively.
Take `Cc1ccc(NC(=O)Nc2ccc3oc(C)nc3c2)cc1`: the activation (% of control) in assay [1] is 200% (active); in assay [2] it was 128%; in assay [3], 102%.
As to `NC(=O)Cc1ccc2sc(-c3ccccc3)nc2c1`, the figures for the activation (% of control) in assay [1], in assay [2] and in assay [3] were 203% (active), 126% and 108%, respectively. Further, the activation in assay [6] is 17.4% (active); in assay [7] it was 0.66%.
As for `O=C(Nc1ccc2c(c1)CCC2)c1ccc(Br)s1`, the activation (% of control) in assay [1] was 236% (active); in assay [2], 137% (active); in assay [3], 114% (active). In addition, the activation was 2.03% in assay [4], 7.91% (active) in assay [5], 24.6% (active) in assay [6] and 1.14% in assay [7].
`COc1ccc(-n2ncc3c(N4CCCc5ccccc54)ncnc32)cc1`: the figures for the activation (% of control) in assay [1], in assay [2] and in assay [3] were 209% (active), 139% (active) and 112% (active), respectively.
Take `COc1ccc2nc(SCc3ccccc3)nc(C)c2c1`: the activation (% of control) in assay [1] was 231% (active); in assay [2], 141% (active); in assay [3], 107%. In addition, the activation in assay [4] is 1.78%; in assay [5], 5.65% (active); in assay [6], 17.7% (active); in assay [7], 1%.
With `COc1ccc(-n2nnnc2-c2nc3ccccc3s2)cc1`, the activation (% of control) in assay [1] was 214% (active); in assay [2], 117%; in assay [3], 111% (active). The activation was 1.88% in assay [4] and 12.8% (active) in assay [5].
`Clc1ccc(Nc2nc(-c3cccs3)cs2)nc1`: the activation (% of control) in assay [1] is 289% (active); in assay [2], 149% (active); in assay [3], 133% (active). In addition, the activation in assay [4] was 2.13%; in assay [5], 13.6% (active); in assay [6], 13.1% (active); in assay [7], 0.65%.

Source of the values: PubChem BioAssay.
